The values that follow come from PubChem BioAssay AID1508600 (Functional Genomics Laboratory (NCATS/FGL), 2020).

The campaign covered roughly 53,000 sequences. About 3,700 (7%) were called active. This excerpt belongs to a sample that is enriched for actives. Unmarked numbers belong to inactive results.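 How the source made its calls: active means gene knockdowns whose robust z-score for IL-1 alpha signal is at least 2 or at most -2, so actives lie on both sides; inactive means the rest.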

This assay in a line: Components of the Cytosolic LPS Sensing Pathway: Gene Identification via Genome-wide siRNA Screen.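 Further: robust z of the log signal after scaling to non-targeting control siRNA wells of the plate.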 Conditions: RAW264.7 macrophages, IL-1a HTRF, actives lie on both sides, screened at 100 nM (by protocol), cells primed 5 h with Pam3CSK4 first. The method, boiled down:
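Three distinct siRNAs per gene were tested singly at 100 nM in RAW264.7 macrophages. Following Pam3CSK4 priming and 24 hour LipidA transfection, IL-1a secretion was read by HTRF.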
For GGACAGUUCUAAAAUUCCCTT against Olfr780, the z-score is -1.73. For GGUCAUCAGUGAUCAGUCATT against Mre11a the value was -1.33.

For the sequence GGUGGAAGCACUCAAUAAGTT against Pik3cb, the z-score is -1.24. Take GGAGUUUCAAGAAAAAAGGTT against Map3k21: the z-score was 1.08.

For UGCAAUCCGGAUCAAACGUTT against Cebpb, the z-score was -2.03 (active).

Turning to GGACUUUUCAUUUGAAGCATT against Gar1, the z-score is 1.03. On to GGAUACCCUGCUUCCAAAATT against Hpd, for which the z-score is 2.23 (active). Take GGUCUUUUCUAUUAUGGGATT against Strc: the z-score was 1.22.

In the case of GGCAUUGAGAAGUUUGAAGTT against Fmo9, the z-score was -1.07. For CGAUGAGACCAACAUCUUUTT against Gpr162, the z-score is 0.476. On to GGGAAGAAAGACUCAAACUTT against Dcdc2a, for which the z-score is 0.919. The value for GGAGGUUUUCAUGGUUAUCTT against Nrgn was 0.0293; that for GGAUUUUCCAGGCAUGAGGTT against Ehd3 was -2.24 (active).

Consider GGAGCUCUUUGACUUCUUGTT against Uqcrh, for which the z-score is 0.359. Regarding GGCUGAGUUAUUUGUGACATT against Syt13, the z-score was -1.41. For GCAUGAUCGUGUUUGUUUATT against Srpk2, the z-score was 0.722. Take GCAGAUCCGAAUCAAUGAGTT against Twf2: the z-score is 0.504. For GGGAUGCUCUGAACAUUGATT against Anxa2 the value was 3.22 (active); for CCACGAUAGCACCUAUUUUTT against Gucy2c, -0.405; for GGACUUUUGUGUAUAGUUATT against Smad1, 1.59. The value for GCAGACAAUAUCUCUGAAUTT against Olfr459 was -0.942; that for GUACCCAAAAUGUUGAUGATT against Olfr979 was 0.794; that for CCAUGACAUUUCCUAAGUUTT against Sall3 was -0.2. GGCUGUUCUCUAGAUGAAUTT against 1810065E05Rik: the z-score is -1.54. Regarding GGUGUGGAAGUCAGUUUAATT against Serpinb3a, the z-score was 2.53 (active). As to GCAUGAACUUACCCUAUUATT against Vmn1r197, the z-score is -1.25. GUUUUGGAUUCCUCUGUCATT against Olfr1097: the z-score was -1.69.

In the case of CCUCAAACCAUCAACAACCTT against Six3, the z-score is -2.04 (active). As for GGCUGUUAUCCAGAGAGAUTT against Nim1k, the z-score was 0.177. The value for GCCGUCUUUACAUUCCUGATT against Olfr605 was 0.8; that for GGUCAAUAUUCUUAUGUCCTT against S1pr3 was 0.245; that for GGAUGGAGUUCACAUUUUCTT against Utp11 was 0.816. Take GCCAUUGCUAUCCAUCGUGTT against Ddx39b: the z-score was -2.57 (active). The value for CGGUUAAAAGCCCUCAGCATT against Olfr592 was -1.41; that for CAGCUGAGAUUGAUGGCCATT against Olfr313 was -0.6. For GGAAUGACUUUUGAGACAGTT against Cyp1a1 the value was -0.732; for GCUCCGGAAAUUGGCAUCATT against Ppp1r10, -1.5.

For the sequence GGAUCCAAGGGCAAAAGAUTT against St6galnac1, the z-score is -1.36.

Regarding CGAAGUGGUUUUAUGUACUTT against Cdkn2b, the z-score is -2.39 (active).

For GCCCAUGUGUAAUACAUUUTT against Prps1, the z-score was 0.789. For the sequence GGCAGAAUAUACUUGCCCUTT against Uevld, the z-score was -0.156. As to CGAAAGAGAUGAUGAUAAUTT against Arrdc3, the z-score was 0.641.

As to CGAAGUGAAAAGUAUGACCTT against Lrrc72, the z-score is -0.083. As to GCGGGAGUACUACGUCAAUTT against Reps2, the z-score was -2.07 (active). The value for GGAGAAGGUGACUUAAUAGTT against 9430077A04Rik was 0.76; that for GGCACUGCCAUUAACAAAATT against Nrip1 was 0.0122.

With GCACUGGAAUCAAACCAUCTT against Ppp2r5b, the z-score was 0.444. For the sequence UUACUGGUUGCUGUUGUGGTT against Alyref, the z-score was 1.35. For GGGCAACCUGUCACAUUAUTT against Spam1 the value was 1.16; for GGACUAUGUCUUUGACAAATT against Cdyl2, -0.133.

Regarding GGGCAUGAUUUUCACUUCCTT against Gpr150, the z-score is 0.79. For CCACAUGCCUGAGAGAUUCTT against Spp2 the value was 1.28; for ACUUCGUAAAAGAGCACAATT against Platr25, 1.02. The value for GCUACUCUUAUUCUACUUCTT against Slc29a3 was 0.145; that for GGAGCUGAGCAGUGAUGAATT against Snx29 was -2.08 (active); that for GGAGAAUUUAGAGCUACCATT against Atg10 was -1.56. For GCAGGCCAGAGUAGUCAUGTT against Them6 the value was 0.579. In the case of GGUACCCAGCGAUCAUGCATT against Olfr1370, the z-score is -0.109. The value for GCUAAUCGGAUGCUGAAGCTT against Psmb7 was 0.71; that for GGAUAGGUUUCUGUAUUUATT against Znrf1 was 0.621; that for GGUCAACCAUUCCUCUUGATT against Ccdc9b was 0.409.

Take GCAACAGGUUAGAAUAGACTT against Scd3: the z-score was -1.36. For GGUAGAAUACGUGUUCCUGTT against Cacna1f, the z-score is 2.79 (active). The value for UUGUGAUUCCAAUUUCCCUTT against Olfr1330 was -0.32. For GGACAUUAGGAAAUUAGAUTT against Ppp3cc the value was -0.404; for CGAGAAGUGCUGACUCAAUTT against Map2k3os, 0.563; for GGUGGAAGGCUUUUUCUACTT against Olfr1104, 1.63. Consider GGAGUGAAGGUUCAGAUCCTT against Asic2, for which the z-score was 3.1 (active).

CCAUUGGAUCCAUUCCUAUTT against Plcd3: the z-score was -0.984.
